{"source": "PubChem BioAssay", "note": "Values without a mark were called inactive. The rule behind the calls is not given here."}
{"tested_on": "Aerobactin synthetase IucA (Klebsiella pneumoniae hvKP1)", "experiment": "Biochemical IucA enzyme inhibition primary screen of the Spectrum library (AID 1346200);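 note: 100% = wells without compound and 0% = wells lacking enzyme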", "details": "malachite green pyrophosphate, A620, at 8 µM, hits give low values", "units": {"activity remaining": "%"}}
{"smiles": "Cc1cc(OC(=O)c2c(C)cc(O)cc2O)cc(O)c1C(=O)O", "activity remaining": 115}
{"smiles": "CC1=CC(=O)c2ccccc2C1=O", "activity remaining": 117}
{"smiles": "COC(=O)C[C@@H]1C2(C)C(=O)[C@@H](CC3C2CC[C@]2(C)C3CC(=O)O[C@H]2c2ccoc2)[C@H](OC(C)=O)C1(C)C", "note": "(stereo not given in full)", "activity remaining": 109}
{"smiles": "CCCCN1CCCCC1C(=O)Nc1c(C)cccc1C", "note": "(stereo not given)", "activity remaining": 103}
{"smiles": "CC12CC[C@H](CC1=O)C2(C)C", "activity remaining": 104}
{"smiles": "CCC(=O)OCC(=O)[C@@]1(OC(=O)CC)[C@@H](C)CC2C3CCC4=CC(=O)C=C[C@]4(C)C3(F)[C@@H](O)C[C@@]21C", "note": "(stereo not given in full)", "activity remaining": 125}
{"smiles": "CN1C2CCC1CC(OC(=O)C(CO)c1ccccc1)C2", "note": "(stereo not given)", "activity remaining": 108}
{"smiles": "CCN1CCN(c2cc3c(cc2F)c(=O)c(C(=O)O)cn3C2CC2)CC1", "activity remaining": 100}
{"smiles": "CCOC(=O)[C@H](CCc1ccccc1)N[C@@H](C)C(=O)N1Cc2ccccc2C[C@H]1C(=O)O", "activity remaining": 95.9}
{"smiles": "C=C1C(=O)O[C@@H]2C3OC3(C)CC/C=C(\\C)CC[C@@H]12", "note": "(stereo not given in full)", "activity remaining": 105}
{"smiles": "CC1(C)S[C@@H]2[C@H](NC(=O)Cc3ccccc3)C(=O)N2[C@H]1C(=O)O", "activity remaining": 111}
{"smiles": "CCOc1ccc(C(=O)c2ccc(O)c(O)c2O)cc1", "activity remaining": 110}
{"smiles": "COc1ccc(C(=O)c2ccccc2)c(O)c1", "activity remaining": 116}
{"smiles": "O=C1C=CC(=O)c2c(O)c(Cl)c(Cl)c(O)c21", "activity remaining": 109}
{"smiles": "CC(=O)OCC(=O)[C@@]1(O)CCC2C3CC[C@@H]4C[C@H](O)CC[C@]4(C)C3C(=O)C[C@@]21C", "note": "(stereo not given in full)", "activity remaining": 97.5}
{"smiles": "COc1cc(/C=C/C(=O)O)cc(OC)c1OC", "activity remaining": 111}
{"smiles": "CN[C@@H]1[C@@H](O[C@H]2O[C@H](CO)[C@@H](N)[C@H](O)[C@H]2O)O[C@H]2C[C@@H](N)[C@H](O[C@H]3[C@H](O)[C@@H](O)[C@H](N)C[C@@H]3N)O[C@@H]2[C@@H]1O", "activity remaining": 124}
{"smiles": "COc1c(O)cc(O)cc1O", "activity remaining": 116}
{"smiles": "COc1cc(OC)c2ccc(=O)oc2c1", "activity remaining": 112}
{"smiles": "CC(=O)O[C@H]1CC[C@@]2(C)C(CC[C@]3(C)C2C(=O)C=C2C4[C@@H](C)[C@H](C)CC[C@]4(C(=O)O)CC[C@]23C)C1(C)C", "note": "(stereo not given in full)", "activity remaining": 113}
{"smiles": "O=c1c(O)cccc2cc(O)c(O)c(O)c12", "activity remaining": 107}
{"smiles": "Cc1ccc(O)cc1", "activity remaining": 102}
{"smiles": "CC(=O)O[C@H]1C[C@@H](OC(C)=O)C(C)(C)C2C[C@@H](OC(C)=O)[C@@]3(C)C4=CC(=O)O[C@@H](c5ccoc5)[C@]4(C)CCC3[C@]21C", "note": "(stereo not given in full)", "activity remaining": 102}
{"smiles": "COc1ccc(-c2coc3cc(O)ccc3c2=O)c(O)c1O", "activity remaining": 114}
{"smiles": "COc1cc(C/C=C/c2ccccc2)c(OC)cc1O", "activity remaining": 113}
{"smiles": "O=C(O)c1cc(O)c(O)c(O)c1", "activity remaining": 117}
{"smiles": "O=C(O)CCCCC1CCSS1", "note": "(stereo not given)", "activity remaining": 103}
{"smiles": "O=C(O)CCCCCCCCCCCCC1C=CCC1", "note": "(stereo not given)", "activity remaining": 118}
{"smiles": "CC(=O)OCC[N+](C)(C)C", "activity remaining": 118}
{"smiles": "CC1CC[C@@]2(OC1)O[C@H]1CC3C4CC[C@@H]5C[C@@H](O)CC[C@]5(C)C4CC[C@]3(C)[C@H]1[C@@H]2C", "note": "(stereo not given in full)", "activity remaining": 111}
{"smiles": "O=c1c(O)c(-c2ccccc2)oc2cc(O)ccc12", "activity remaining": 100}
{"smiles": "C=CCc1ccc(OC(=O)c2ccccc2)c(OC)c1", "activity remaining": 95.9}
{"smiles": "C[C@]12CCC(=O)C=C1C=CC1C2CC[C@@]2(C)C1CC[C@@]21CCC(=O)O1", "note": "(stereo not given in full)", "activity remaining": 119}
{"smiles": "CC(=O)OC1CCC23CC1(C)CCC2C(C)(C)CC3OC(C)=O", "note": "(stereo not given)", "activity remaining": 105}
{"smiles": "COc1c(O)cccc1O", "activity remaining": 87.7}
{"smiles": "O=C(O)c1cc(O)c2c(c1)C(=O)c1cc(O)cc(O)c1C2=O", "activity remaining": 99.8}
{"smiles": "COc1cc(NS(C)(=O)=O)ccc1Cc1c2ccccc2nc2ccccc12", "activity remaining": 104}
{"smiles": "Nc1ccc(N=Nc2ccccc2)c(N)n1", "activity remaining": 112}
{"smiles": "CC1(C)O[C@H]2[C@H](O)C[C@](O)(C(N)=O)C[C@H]2O1", "activity remaining": 109}
{"smiles": "CCCCN(CCCC)CCCOC(=O)c1ccc(N)cc1", "activity remaining": 90}
